According to PMC5540273 (PLoS ONE, 2017):

tested on: FLT3-autoinhibited; settings: concentration: 1 μM,replicates: in singlicate; n = 1
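Note: KINOMEscan kinase panel screen.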

First: CN(C)CCOc1ccc(-c2cc(-c3c[nH]nc3-c3ccccn3)ccn2)cc1 [GW835314]
Second: Cl.Oc1cc(-c2nc(-c3ccccc3)[nH]c2-c2ccncc2)ccc1Cl [SB-386023]
The “%Inh” value of the first is higher: 35% for the first, 0% for the second.

First: CC(C)N1C(=O)Cc2cc(Nc3ncc(C(F)(F)F)c(NCc4cccc(S(C)(=O)=O)c4)n3)ccc21
Second: CCN(CC)CCOc1ccc(Nc2ncc3cc(-c4c(Cl)cccc4Cl)c(=O)n(C)c3n2)cc1 [SB-601273]
The “%Inh” value of the first is lower: 57% for the first, 65% for the second.

Going from O=C(NCCNc1ccnc(NCc2ccc(F)cc2)n1)c1cc2ccccc2s1 [GSK1379944] to COc1ccc(C[C@@H](CN)NC(=O)c2cc(Br)c(-c3ccnc4[nH]ccc34)s2)cc1.Cl.Cl [GSK1389063], the “%Inh” value rises from 0% to 42%.

Compared with CCn1c(-c2nonc2N)nc2c(C#CC(C)(C)O)nc(OCCN)cc21.Cl.Cl [GSK902056], CCN(CC)CCCCNc1ncc2cc(-c3c(Cl)cccc3Cl)c(NC(=O)NC(C)(C)C)nc2n1 is higher in “%Inh” value: 0% for the first, 24% for the second.

Cc1occc1-c1nc(N)c(OC[C@@H](N)Cc2c[nH]c3ccccc23)cc1-c1cc2c(C)n[nH]c2cn1 [GSK1660450] and Cc1n[nH]c2ccc(-c3cc(OC[C@@H](N)Cc4ccccc4)cnc3-c3ccoc3)cc12.O=C(O)C(F)(F)F.O=C(O)C(F)(F)F [GSK507358] are the same in “%Inh” value: 0% for the first, 0% for the second.

First: Cl.Cl.NC[C@H](Cc1ccc(C(F)(F)F)cc1)NC(=O)c1cc(Br)c(-c2ccnc3[nH]ccc23)s1 [GSK1487252]
Second: Cl.Cl.NC[C@H](CC1CCCCC1)NC(=O)c1cc(Br)c(-c2ccnc3[nH]ccc23)s1 [GSK1581427]
The “%Inh” value of the first is higher: 23% for the first, 8% for the second.

Compared with C[C@@H]1CCN(C(=O)CC#N)C[C@@H]1N(C)c1ncnc2[nH]ccc12, Cl.Cl.Nc1nc(-c2ccc3c(N)n[nH]c3c2)cc(N2CCCC(NC(=O)c3ccccc3)C2)n1 (stereo not drawn) [GSK2286775] is higher in “%Inh” value: 0% for the first, 2% for the second.

Compared with CNC(=O)c1ccccc1Sc1ccc2c(/C=C/c3ccccn3)n[nH]c2c1, Nc1nc(Nc2ccccc2)cc(-c2ccc3c(N)n[nH]c3c2)n1 [GSK2225749] is higher in “%Inh” value: 15% for the first, 19% for the second.

Compared with O=C(NCCCN1CCOC1=O)c1cnc(NCc2cc(Cl)ccc2Cl)nc1NC1CCCC1, C=CC(=O)Nc1cc2c(Nc3ccc(F)c(Cl)c3)ncnc2cc1OCCCN1CCOCC1 [GW781483] is higher in “%Inh” value: 0% for the first, 2% for the second.

Compared with Cc1cc(C(=O)Nc2ccc(Oc3ccc4nc(NC(=O)C5CC5)cn4n3)cc2)nn1-c1ccccc1, Cc1ccc(-n2nc(C(C)(C)C)cc2NC(=O)Nc2ccc(OCCN3CCOCC3)c3ccccc23)cc1 [GW839464] is lower in “%Inh” value: 18% for the first, 0% for the second.

First: CN(C)CC(O)COc1ccc(Nc2nccc(-c3cnn4nc(N5CCOCC5)ccc34)n2)cc1 (stereo not drawn) [GW767488]
Second: Cc1ccc2c(-c3ccncc3)c(-c3ccc(F)cc3)nn2c1.Cl [GW461484]
The “%Inh” value of the first is higher: 40% for the first, 0% for the second.

First: Cc1cc2cn[nH]c2cc1-c1cccc2c(N)c(C(N)=O)nnc12
Second: CC(C)Nc1cc(-c2ccc3c(N)n[nH]c3c2)nc(N)n1 [GSK2221681]
The “%Inh” value of the first is higher: 19% for the first, 0% for the second.

First: C[C@@H](Oc1cc(-c2cnn(C3CCNCC3)c2)cnc1N)c1c(Cl)ccc(F)c1Cl
Second: NC(=O)c1cc(-c2ccccc2)cc2c(C3CCNCC3)c[nH]c12 [GSK301362]
The “%Inh” value of the first is higher: 31% for the first, 25% for the second.

For C[C@H]1Oc2cc(cnc2N)-c2c(nn(C)c2C#N)CN(C)C(=O)c2ccc(F)cc21, the “%Inh” value was 0%.

tested on: FLT3; settings: concentration: 1 μM,replicates: in singlicate; n = 1

Compared with CN(C)CCOc1ccc(-c2cc(-c3c[nH]nc3-c3ccccn3)ccn2)cc1 [GW835314], Cl.Oc1cc(-c2nc(-c3ccccc3)[nH]c2-c2ccncc2)ccc1Cl [SB-386023] is lower in “%Inh” value: 59% for the first, 12% for the second.

First: CC(C)N1C(=O)Cc2cc(Nc3ncc(C(F)(F)F)c(NCc4cccc(S(C)(=O)=O)c4)n3)ccc21
Second: CCN(CC)CCOc1ccc(Nc2ncc3cc(-c4c(Cl)cccc4Cl)c(=O)n(C)c3n2)cc1 [SB-601273]
The “%Inh” value of the first is lower: 97.6% for the first, 98.7% for the second.

Going from O=C(NCCNc1ccnc(NCc2ccc(F)cc2)n1)c1cc2ccccc2s1 [GSK1379944] to COc1ccc(C[C@@H](CN)NC(=O)c2cc(Br)c(-c3ccnc4[nH]ccc34)s2)cc1.Cl.Cl [GSK1389063], the “%Inh” value rises from 0% to 98%.

Going from CCn1c(-c2nonc2N)nc2c(C#CC(C)(C)O)nc(OCCN)cc21.Cl.Cl [GSK902056] to CCN(CC)CCCCNc1ncc2cc(-c3c(Cl)cccc3Cl)c(NC(=O)NC(C)(C)C)nc2n1, the “%Inh” value rises from 0% to 98.1%.

Cc1occc1-c1nc(N)c(OC[C@@H](N)Cc2c[nH]c3ccccc23)cc1-c1cc2c(C)n[nH]c2cn1 [GSK1660450] and Cc1n[nH]c2ccc(-c3cc(OC[C@@H](N)Cc4ccccc4)cnc3-c3ccoc3)cc12.O=C(O)C(F)(F)F.O=C(O)C(F)(F)F [GSK507358] are the same in “%Inh” value: 0% for the first, 0% for the second.

First: Cl.Cl.NC[C@H](Cc1ccc(C(F)(F)F)cc1)NC(=O)c1cc(Br)c(-c2ccnc3[nH]ccc23)s1 [GSK1487252]
Second: Cl.Cl.NC[C@H](CC1CCCCC1)NC(=O)c1cc(Br)c(-c2ccnc3[nH]ccc23)s1 [GSK1581427]
The “%Inh” value of the first is lower: 63% for the first, 68% for the second.

C[C@@H]1CCN(C(=O)CC#N)C[C@@H]1N(C)c1ncnc2[nH]ccc12 and Cl.Cl.Nc1nc(-c2ccc3c(N)n[nH]c3c2)cc(N2CCCC(NC(=O)c3ccccc3)C2)n1 (stereo not drawn) [GSK2286775] are the same in “%Inh” value: 0% for the first, 0% for the second.

First: CNC(=O)c1ccccc1Sc1ccc2c(/C=C/c3ccccn3)n[nH]c2c1
Second: Nc1nc(Nc2ccccc2)cc(-c2ccc3c(N)n[nH]c3c2)n1 [GSK2225749]
The “%Inh” value of the first is lower: 0% for the first, 2% for the second.

Going from O=C(NCCCN1CCOC1=O)c1cnc(NCc2cc(Cl)ccc2Cl)nc1NC1CCCC1 to C=CC(=O)Nc1cc2c(Nc3ccc(F)c(Cl)c3)ncnc2cc1OCCCN1CCOCC1 [GW781483], the “%Inh” value rises from 21% to 27%.

Going from Cc1cc(C(=O)Nc2ccc(Oc3ccc4nc(NC(=O)C5CC5)cn4n3)cc2)nn1-c1ccccc1 to Cc1ccc(-n2nc(C(C)(C)C)cc2NC(=O)Nc2ccc(OCCN3CCOCC3)c3ccccc23)cc1 [GW839464], the “%Inh” value falls from 97.5% to 29%.

First: CN(C)CC(O)COc1ccc(Nc2nccc(-c3cnn4nc(N5CCOCC5)ccc34)n2)cc1 (stereo not drawn) [GW767488]
Second: Cc1ccc2c(-c3ccncc3)c(-c3ccc(F)cc3)nn2c1.Cl [GW461484]
The “%Inh” value of the first is higher: 58% for the first, 37% for the second.

First: Cc1cc2cn[nH]c2cc1-c1cccc2c(N)c(C(N)=O)nnc12
Second: CC(C)Nc1cc(-c2ccc3c(N)n[nH]c3c2)nc(N)n1 [GSK2221681]
The “%Inh” value of the first is higher: 10% for the first, 0% for the second.

Going from C[C@@H](Oc1cc(-c2cnn(C3CCNCC3)c2)cnc1N)c1c(Cl)ccc(F)c1Cl to NC(=O)c1cc(-c2ccccc2)cc2c(C3CCNCC3)c[nH]c12 [GSK301362], the “%Inh” value rises from 40% to 47%.

In the case of C[C@H]1Oc2cc(cnc2N)-c2c(nn(C)c2C#N)CN(C)C(=O)c2ccc(F)cc21, the “%Inh” value is reported as 26%.
